Reference: the supplement of paper PMC10849652
About 7,900 targets were measured; listed, in parts, are those with a hit and a random draw of the rest. About 0.6% of all pairs of compound and target were hits.

How the values were obtained:
Assay in all cases: log2 fold change, soluble protein after heating vs DMSO (PISA); higher = thermal stabilisation; K562 cells, 10 uM, 30 min; active = over 0.2 and 3.5 SD of the protein, either way, in both replicates (recomputed)
IRAK-1-4 Inhibitor I = compound: C1COCCN1CCN2C3=CC=CC=C3N=C2NC(=O)C4=CC(=CC=C4)[N+](=O)[O-] [IRAK-1-4 Inhibitor I]
In short: (§1)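 Soluble protein was defined as the supernatant after 21,000xg for 90 min. It came from K562 cells at 2×10^6 cells/mL given 10 μM compound for 30 min, heated in aliquots for 3 min across 48°C-58°C, pooled, and extracted in PBS with 0.5% NP-40 at 4°C, and was quantified by TMTpro 16plex LC-MS/MS with equalised channel sums. Thermal stability against control samples, from duplicates, is reported as log2 fold change.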

ibrutinib = compound: C=CC(=O)N1CCC[C@@H](n2nc(-c3ccc(Oc4ccccc4)cc3)c3c(N)ncnc32)C1 [ibrutinib]
In short: as §1

ralimetinib = compound: CC(C)(C)Cn1c(N)nc2ccc(-c3[nH]c(C(C)(C)C)nc3-c3ccc(F)cc3)nc21 [ralimetinib]
In short: as §1

[1] = compound: CC(C)C1=C2N=C(C=C(N2N=C1)NCC3=CC=CC=C3)NCCCCCCN
In short: as §1

[2] = compound: CC(C)C[C@@H](C=O)NC(=O)[C@H](CC(C)C)NC(=O)[C@H](CC(C)C)NC(=O)OCc1ccccc1
In short: as §1

pinometostat = compound: CC(C)N(C[C@H]1O[C@@H](n2cnc3c(N)ncnc32)[C@H](O)[C@@H]1O)[C@H]1C[C@@H](CCc2nc3cc(C(C)(C)C)ccc3[nH]2)C1 [pinometostat]
In short: as §1

[3] = compound: CC1=C(C(CC(=O)N1)C2=CC=C(C=C2)C(F)(F)F)C(=O)NC3=C(C=C4C(=C3)C=NN4)F
In short: as §1

[4] = compound: CC1=C(C2=C(C=C1)C(=O)C3=CC=CC=C3N2CCCN)C
In short: as §1

[5] = compound: CC(=O)c1cnc2ccc(-c3cc(Cl)c(O)c(Cl)c3)nc2c1N[C@H]1CC[C@H](CN(C)C)CC1
In short: as §1

[6] = compound: CC(C)(O)CC(=O)NCCn1ccc2ncnc(Nc3ccc(Oc4cccc(C(F)(F)F)c4)c(Cl)c3)c21
In short: as §1

Measured: log2 fold change

C6orf120 (UniProt Q7Z4R8)
inactive: IRAK-1-4 Inhibitor I 0.116 | ibrutinib -0.003 | ralimetinib 0.015 | [1] -0.19 | [2] -0.003 | pinometostat -0.023 | [3] 0.062 | [4] 0.002

CLASP2 isoform 3 (UniProt O75122)
inactive: IRAK-1-4 Inhibitor I -0.047 | ralimetinib 0.009 | [6] -0.056 | [1] -0.036 | [2] 0.046 | pinometostat 0.018 | [3] 0.023 | [4] 0.046
active: [5] -0.297

COMMD1 (UniProt Q8N668)
inactive: IRAK-1-4 Inhibitor I -0.033 | ibrutinib -0.083 | ralimetinib 0.036 | [6] 0.06 | [1] -0.177 | [2] 0.19 | pinometostat 0.046 | [3] 0.027 | [4] 0.006

C15orf41 (UniProt Q9Y2V0)
inactive: IRAK-1-4 Inhibitor I 0.105 | [5] 0.062 | ralimetinib 0.004 | [6] -0.103 | [1] -0.17 | [2] 0.11 | pinometostat 0.027 | [4] -0.117

CLPX (UniProt O76031)
Sequence of UniProt O76031 (O76031 whole entry, looked up): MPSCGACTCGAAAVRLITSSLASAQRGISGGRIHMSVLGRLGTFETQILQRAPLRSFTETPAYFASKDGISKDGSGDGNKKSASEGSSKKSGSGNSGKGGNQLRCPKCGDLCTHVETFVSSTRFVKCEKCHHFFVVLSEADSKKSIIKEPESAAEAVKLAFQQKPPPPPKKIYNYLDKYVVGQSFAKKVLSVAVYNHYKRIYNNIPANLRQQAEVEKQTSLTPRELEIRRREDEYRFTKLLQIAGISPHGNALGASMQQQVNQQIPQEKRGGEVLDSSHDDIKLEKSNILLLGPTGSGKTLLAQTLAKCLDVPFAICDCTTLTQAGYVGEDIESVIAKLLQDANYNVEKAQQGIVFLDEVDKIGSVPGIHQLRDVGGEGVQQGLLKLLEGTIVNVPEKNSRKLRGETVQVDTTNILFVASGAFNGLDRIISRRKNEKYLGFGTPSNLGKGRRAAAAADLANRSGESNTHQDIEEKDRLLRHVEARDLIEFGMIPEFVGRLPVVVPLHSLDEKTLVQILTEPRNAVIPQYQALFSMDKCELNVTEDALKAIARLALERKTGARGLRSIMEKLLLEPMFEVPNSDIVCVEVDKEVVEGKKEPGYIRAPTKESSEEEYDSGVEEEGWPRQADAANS
inactive: IRAK-1-4 Inhibitor I 0.002 | [5] 0.006 | ralimetinib -0.03 | [6] -0.02 | [1] 0.048 | [2] -0.055 | pinometostat -0.026 | [3] 0.004 | [4] 0.012

CEBPZOS (UniProt A8MTT3)
Sequence of UniProt A8MTT3 (A8MTT3 whole entry, looked up): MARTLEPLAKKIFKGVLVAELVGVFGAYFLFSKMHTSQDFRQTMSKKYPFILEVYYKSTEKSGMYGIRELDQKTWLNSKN
inactive: IRAK-1-4 Inhibitor I -0.034 | ibrutinib -0.095 | [5] 0.003 | ralimetinib -0.076 | [1] 0.018 | [2] -0.059 | pinometostat -0.026 | [3] 0.02 | [4] 0

CLUH (UniProt O75153)
active: [5] 0.467
inactive: IRAK-1-4 Inhibitor I 0.107 | ralimetinib 0.028 | [6] -0.048 | [1] -0.179 | [2] -0.009 | pinometostat 0.045 | [3] -0.094 | [4] 0.095

CASP10 isoform 4 (UniProt Q92851)
inactive: IRAK-1-4 Inhibitor I -0.132 | ibrutinib -0.083 | [5] 0.083 | ralimetinib 0.095 | [6] -0.13 | [2] -0.015 | pinometostat 0.047 | [3] 0.021 | [4] 0.262

CAV2 (UniProt P51636)
Sequence of UniProt P51636 (P51636 whole entry, looked up): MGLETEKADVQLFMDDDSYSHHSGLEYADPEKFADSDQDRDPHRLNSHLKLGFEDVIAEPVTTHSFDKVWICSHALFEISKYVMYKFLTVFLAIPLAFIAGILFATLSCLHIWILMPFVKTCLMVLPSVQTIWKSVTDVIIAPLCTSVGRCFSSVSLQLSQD
inactive: IRAK-1-4 Inhibitor I -0.165 | ibrutinib 0.105 | [5] 0.025 | [1] -0.073 | pinometostat 0.178 | [3] 0.028 | [4] 0.005

CARD9 (UniProt Q9H257)
inactive: IRAK-1-4 Inhibitor I -0.181 | [5] -0.255 | ralimetinib 0.15 | [1] 0.071 | [2] 0.178 | pinometostat 0.202

CLUH, A0A494C0R8
inactive: IRAK-1-4 Inhibitor I -0.016 | ralimetinib -0.125 | [6] -0.231 | [1] -0.257 | [2] 0.199 | pinometostat -0.044 | [3] -0.058 | [4] 0.046
active: [5] 0.508

CFAP36 isoform 2 (UniProt Q96G28)
Sequence of UniProt Q96G28 (Q96G28 whole entry, looked up): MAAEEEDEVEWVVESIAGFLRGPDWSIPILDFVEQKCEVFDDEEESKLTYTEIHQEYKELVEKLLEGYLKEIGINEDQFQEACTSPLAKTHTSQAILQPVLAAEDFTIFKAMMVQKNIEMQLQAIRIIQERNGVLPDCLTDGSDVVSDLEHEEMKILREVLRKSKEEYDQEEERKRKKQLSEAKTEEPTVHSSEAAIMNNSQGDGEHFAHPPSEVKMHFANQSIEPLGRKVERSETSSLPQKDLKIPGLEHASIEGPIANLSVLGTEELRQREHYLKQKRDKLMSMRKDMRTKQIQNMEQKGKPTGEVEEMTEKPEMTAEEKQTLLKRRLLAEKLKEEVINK
inactive: IRAK-1-4 Inhibitor I -0.183 | ibrutinib -0.022 | [5] 0.001 | ralimetinib 0.053 | [6] -0.012 | [1] -0.09 | [2] 0.065 | pinometostat 0.024 | [4] 0.103

CLTB (UniProt P09497)
Sequence of UniProt P09497 (P09497 whole entry, looked up): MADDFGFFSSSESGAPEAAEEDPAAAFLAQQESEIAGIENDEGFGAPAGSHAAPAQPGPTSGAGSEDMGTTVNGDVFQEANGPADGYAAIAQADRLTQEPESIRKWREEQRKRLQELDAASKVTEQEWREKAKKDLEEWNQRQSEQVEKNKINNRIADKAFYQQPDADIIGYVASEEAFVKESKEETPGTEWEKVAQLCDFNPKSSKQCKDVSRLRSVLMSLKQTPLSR
inactive: IRAK-1-4 Inhibitor I 0.053 | [5] 0.089 | ralimetinib 0.061 | [6] -0.021 | [1] 0.024 | [2] -0.067 | pinometostat -0.07 | [3] 0 | [4] -0.007

CLSPN (UniProt Q9HAW4)
inactive: IRAK-1-4 Inhibitor I 0.028 | [5] -0.04 | ralimetinib -0.033 | [6] 0.038 | [1] -0.062 | [2] 0.124 | pinometostat -0.018 | [3] 0.009
active: [4] -0.541

COG2 (UniProt Q14746)
Sequence of UniProt Q14746 (Q14746 whole entry, looked up): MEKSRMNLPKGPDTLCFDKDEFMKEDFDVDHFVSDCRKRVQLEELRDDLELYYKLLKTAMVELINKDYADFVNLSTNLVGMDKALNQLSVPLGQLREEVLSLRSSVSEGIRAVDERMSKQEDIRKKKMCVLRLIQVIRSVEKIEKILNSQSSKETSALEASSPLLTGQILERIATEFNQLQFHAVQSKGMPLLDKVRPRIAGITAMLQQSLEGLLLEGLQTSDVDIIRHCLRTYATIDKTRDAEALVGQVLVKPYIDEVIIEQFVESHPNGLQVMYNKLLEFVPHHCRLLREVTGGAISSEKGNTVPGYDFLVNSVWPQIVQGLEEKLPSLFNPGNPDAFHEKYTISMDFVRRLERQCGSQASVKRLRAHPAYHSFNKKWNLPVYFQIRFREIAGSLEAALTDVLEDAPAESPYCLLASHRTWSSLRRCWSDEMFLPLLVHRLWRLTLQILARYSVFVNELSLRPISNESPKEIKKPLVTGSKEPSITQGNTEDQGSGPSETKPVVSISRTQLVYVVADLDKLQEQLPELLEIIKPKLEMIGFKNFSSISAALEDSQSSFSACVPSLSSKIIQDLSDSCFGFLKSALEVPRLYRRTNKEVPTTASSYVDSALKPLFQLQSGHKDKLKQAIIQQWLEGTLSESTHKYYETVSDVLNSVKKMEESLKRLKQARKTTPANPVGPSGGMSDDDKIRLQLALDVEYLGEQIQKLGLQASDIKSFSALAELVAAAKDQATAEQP
inactive: IRAK-1-4 Inhibitor I -0.232 | [5] -0.042 | ralimetinib 0.099 | [6] -0.317 | [1] -0.009 | [2] 0.18 | pinometostat -0.043 | [3] 0.132 | [4] -0.108

CASP9 (UniProt P55211)
inactive: IRAK-1-4 Inhibitor I 0.03 | [5] -0.096 | ralimetinib 0.008 | [6] -0.043 | [2] 0.053 | pinometostat 0.03 | [3] -0.071 | [4] -0.206

CCDC57 (UniProt Q2TAC2)
Sequence of UniProt Q2TAC2 (Q2TAC2 whole entry, looked up): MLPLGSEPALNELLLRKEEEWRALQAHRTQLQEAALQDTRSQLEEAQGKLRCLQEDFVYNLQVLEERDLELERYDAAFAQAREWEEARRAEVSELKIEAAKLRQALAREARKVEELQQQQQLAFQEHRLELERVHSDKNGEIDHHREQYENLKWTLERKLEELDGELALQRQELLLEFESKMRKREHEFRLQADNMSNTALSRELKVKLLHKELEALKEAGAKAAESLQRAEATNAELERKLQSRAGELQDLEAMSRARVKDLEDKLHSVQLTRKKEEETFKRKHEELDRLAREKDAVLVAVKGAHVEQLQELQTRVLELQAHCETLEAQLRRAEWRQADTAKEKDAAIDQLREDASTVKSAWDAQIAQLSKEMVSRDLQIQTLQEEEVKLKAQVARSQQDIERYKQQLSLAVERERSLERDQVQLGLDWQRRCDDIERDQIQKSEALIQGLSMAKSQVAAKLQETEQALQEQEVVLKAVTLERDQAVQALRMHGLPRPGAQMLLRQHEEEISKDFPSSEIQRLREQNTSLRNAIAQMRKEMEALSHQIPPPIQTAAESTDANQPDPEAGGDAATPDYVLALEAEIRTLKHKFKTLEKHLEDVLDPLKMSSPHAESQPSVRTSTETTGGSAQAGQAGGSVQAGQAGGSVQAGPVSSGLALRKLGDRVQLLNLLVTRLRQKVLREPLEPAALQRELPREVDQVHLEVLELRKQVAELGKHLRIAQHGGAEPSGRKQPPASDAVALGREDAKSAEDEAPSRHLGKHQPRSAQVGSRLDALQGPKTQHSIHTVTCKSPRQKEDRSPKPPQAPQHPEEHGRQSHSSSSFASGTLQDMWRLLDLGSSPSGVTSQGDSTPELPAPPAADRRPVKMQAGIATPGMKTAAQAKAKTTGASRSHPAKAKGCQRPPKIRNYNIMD
inactive: IRAK-1-4 Inhibitor I 0.067 | ibrutinib -0.021 | ralimetinib 0.005 | [6] -0.007 | [1] 0.041 | [2] 0.05 | pinometostat -0.04 | [3] 0.042 | [4] 0.012

CLPTM1L (UniProt Q96KA5)
active: [1] -0.281
inactive: IRAK-1-4 Inhibitor I 0.051 | [5] -0.033 | ralimetinib -0.05 | [6] -0.069 | [2] 0.006 | pinometostat 0.023 | [3] 0.042 | [4] 0.033

CLCN3 isoform 2 (UniProt P51790)
inactive: IRAK-1-4 Inhibitor I 0.005 | [5] -0.008 | ralimetinib 0.026 | [6] -0.043 | [1] -0.049 | [2] -0.066 | pinometostat -0.043 | [3] -0.012 | [4] 0.051

CEP128 (UniProt Q6ZU80)
inactive: IRAK-1-4 Inhibitor I -0.149 | ibrutinib -0.055 | [5] -0.022 | pinometostat 0.012 | [4] 0.1

CCM2 isoform 2 (UniProt Q9BSQ5)
Sequence of UniProt Q9BSQ5 (Q9BSQ5 whole entry, looked up): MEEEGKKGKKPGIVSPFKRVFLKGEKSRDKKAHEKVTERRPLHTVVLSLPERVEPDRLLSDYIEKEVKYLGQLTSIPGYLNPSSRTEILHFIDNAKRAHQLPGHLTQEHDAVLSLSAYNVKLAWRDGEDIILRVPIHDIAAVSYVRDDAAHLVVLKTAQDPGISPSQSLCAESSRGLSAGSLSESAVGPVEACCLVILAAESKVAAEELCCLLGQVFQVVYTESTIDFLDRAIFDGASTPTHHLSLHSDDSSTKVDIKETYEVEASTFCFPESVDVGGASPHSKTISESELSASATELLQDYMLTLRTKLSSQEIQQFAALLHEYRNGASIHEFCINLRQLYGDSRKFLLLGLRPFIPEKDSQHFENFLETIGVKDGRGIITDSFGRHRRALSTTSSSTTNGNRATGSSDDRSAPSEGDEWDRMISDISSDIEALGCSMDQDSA
inactive: IRAK-1-4 Inhibitor I 0.027 | ibrutinib -0.004 | ralimetinib 0.04 | [6] 0.027 | [1] -0.085 | [2] 0.009 | pinometostat 0.056 | [4] -0.013

CDK17 isoform 2 (UniProt Q00537)
inactive: IRAK-1-4 Inhibitor I 0.101 | ibrutinib 0.003 | [5] 0.258 | [6] -0.069 | [1] 0.078 | pinometostat 0.037

CLCN7 (UniProt P51798)
active: [1] -0.91
inactive: IRAK-1-4 Inhibitor I -0.01 | [5] -0.005 | ralimetinib -0.055 | [6] -0.08 | [2] 0 | pinometostat -0.051 | [3] 0.04 | [4] -0.092

COX7B (UniProt P24311)
Sequence of UniProt P24311 (P24311 whole entry, looked up): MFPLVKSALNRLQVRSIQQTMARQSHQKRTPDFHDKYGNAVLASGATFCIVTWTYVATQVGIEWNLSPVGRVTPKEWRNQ
inactive: IRAK-1-4 Inhibitor I 0.045 | ibrutinib 0.074 | [5] 0.034 | [6] -0.011 | [1] 0.112 | pinometostat -0.139 | [3] -0.011 | [4] 0.266

CENPE (UniProt Q02224)
inactive: IRAK-1-4 Inhibitor I 0.046 | ibrutinib -0.184 | [5] 0.431 | ralimetinib 0.119 | [1] 0.211 | [2] 0.11 | pinometostat -0.002 | [4] 0.101

CNOT4 isoform 9 (UniProt O95628)
Sequence of UniProt O95628 (O95628 whole entry, looked up): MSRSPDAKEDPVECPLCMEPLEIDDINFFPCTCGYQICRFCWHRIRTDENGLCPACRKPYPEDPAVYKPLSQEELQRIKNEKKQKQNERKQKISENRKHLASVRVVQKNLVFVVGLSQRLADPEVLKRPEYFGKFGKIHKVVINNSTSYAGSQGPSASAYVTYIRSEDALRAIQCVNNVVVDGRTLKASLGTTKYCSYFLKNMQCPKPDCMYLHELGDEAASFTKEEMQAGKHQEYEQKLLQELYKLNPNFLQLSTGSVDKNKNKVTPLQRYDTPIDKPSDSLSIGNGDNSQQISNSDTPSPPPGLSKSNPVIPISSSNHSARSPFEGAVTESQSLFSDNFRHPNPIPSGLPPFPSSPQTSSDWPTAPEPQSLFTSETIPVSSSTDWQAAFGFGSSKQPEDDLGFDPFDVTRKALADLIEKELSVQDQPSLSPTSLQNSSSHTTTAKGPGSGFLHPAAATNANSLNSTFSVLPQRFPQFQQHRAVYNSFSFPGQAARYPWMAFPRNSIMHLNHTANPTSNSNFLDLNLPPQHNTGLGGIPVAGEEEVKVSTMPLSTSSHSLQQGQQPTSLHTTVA
inactive: IRAK-1-4 Inhibitor I 0.09 | ibrutinib 0.089 | [5] 0.189 | ralimetinib 0.128 | [1] -0.068 | [2] 0.015 | pinometostat -0.028 | [3] -0.024 | [4] 0.202

COPS3 isoform 2 (UniProt Q9UNS2)
inactive: IRAK-1-4 Inhibitor I 0.098 | ibrutinib -0.015 | [5] -0.191 | ralimetinib -0.214 | [6] -0.097 | [2] 0.258 | pinometostat 0.071 | [3] 0.046 | [4] 0.053

CRTC1 isoform 2 (UniProt Q6UUV9)
inactive: IRAK-1-4 Inhibitor I 0.026 | ibrutinib -0.061 | [5] -0.023 | ralimetinib 0.025 | [6] -0.042 | [1] 0.112 | [2] -0.041 | pinometostat -0.024 | [4] 0.072

CLPP (UniProt Q16740)
Sequence of UniProt Q16740 (Q16740 whole entry, looked up): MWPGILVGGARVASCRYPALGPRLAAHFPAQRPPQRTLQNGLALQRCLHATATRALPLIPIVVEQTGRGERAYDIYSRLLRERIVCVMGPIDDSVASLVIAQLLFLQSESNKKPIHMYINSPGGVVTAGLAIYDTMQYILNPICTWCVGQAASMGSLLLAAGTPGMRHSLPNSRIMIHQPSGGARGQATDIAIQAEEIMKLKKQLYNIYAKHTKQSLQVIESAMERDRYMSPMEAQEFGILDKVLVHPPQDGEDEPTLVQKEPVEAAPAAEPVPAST
inactive: IRAK-1-4 Inhibitor I -0.023 | [5] 0.022 | ralimetinib -0.012 | [6] 0.017 | [1] 0.097 | [2] -0.008 | pinometostat -0.094 | [3] -0.011 | [4] 0.079

CLCN3 (UniProt P51790)
inactive: IRAK-1-4 Inhibitor I 0.014 | [5] -0.062 | ralimetinib -0.076 | [6] 0.015 | [1] -0.05 | [2] -0.039 | pinometostat -0.031 | [3] -0.045 | [4] -0.053

C19orf54 (UniProt Q5BKX5)
Sequence of UniProt Q5BKX5 (Q5BKX5 whole entry, looked up): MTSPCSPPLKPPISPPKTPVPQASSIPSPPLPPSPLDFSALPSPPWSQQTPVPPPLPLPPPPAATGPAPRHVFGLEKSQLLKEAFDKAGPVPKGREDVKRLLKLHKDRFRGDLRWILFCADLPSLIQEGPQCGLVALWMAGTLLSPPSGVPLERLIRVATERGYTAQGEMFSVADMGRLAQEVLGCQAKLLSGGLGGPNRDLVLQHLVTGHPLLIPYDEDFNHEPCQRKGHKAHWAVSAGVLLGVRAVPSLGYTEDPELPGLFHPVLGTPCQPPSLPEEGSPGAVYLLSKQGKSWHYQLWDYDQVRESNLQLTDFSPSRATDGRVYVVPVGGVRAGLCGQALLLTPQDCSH
inactive: IRAK-1-4 Inhibitor I 0.008 | [5] 0.045 | ralimetinib 0.019 | [6] -0.003 | [1] -0.022 | [2] 0.08 | pinometostat -0.016 | [4] -0.054

CDCA2 (UniProt Q69YH5)
inactive: IRAK-1-4 Inhibitor I 0.023 | [5] 0.011 | ralimetinib 0.081 | [6] -0.138 | [1] -0.009 | [2] 0.188 | pinometostat -0.008 | [3] -0.018 | [4] -0.003
